# Bioassay records from PubChem.
# Most compounds without a hit are left out; they make up all but 1% or so of the library.
# DUSP3 inh: blocks human VHR1 dual specificity phosphatase; P51452; recombinant VHR phosphatase, pNPP absorbance; inhibition, % at 13.3 µM; actives 0.52% (n = 290,000); in the data active = inhibition above about 50%
# Target sequence (P51452 whole entry, looked up): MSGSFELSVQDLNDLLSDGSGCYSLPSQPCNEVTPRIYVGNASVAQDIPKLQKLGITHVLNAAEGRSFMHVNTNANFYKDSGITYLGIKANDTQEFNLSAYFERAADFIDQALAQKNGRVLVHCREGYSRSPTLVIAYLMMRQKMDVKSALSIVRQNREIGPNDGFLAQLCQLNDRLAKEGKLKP
# Yp Topo-I inh: Y. pestis Topo-I inhibition via cleavage products. Y. pestis Topo-I cleavage product accumulation, plate reader. activity, % at 10 µM. actives 0.064% (n = 360,000); in the data active = activity above about 50%, passing the limit was not always enough
# MazEF act: MazEF (E. coli) toxin RNase activation; FAM/BHQ RNA-DNA oligo cleavage fluorescence, 5 h; activation, % at 20 µM; actives 0.32% (n = 350,000); AID 504720; in the data active = activation above about 50%
# Target sequence (P0AE70 whole entry, looked up): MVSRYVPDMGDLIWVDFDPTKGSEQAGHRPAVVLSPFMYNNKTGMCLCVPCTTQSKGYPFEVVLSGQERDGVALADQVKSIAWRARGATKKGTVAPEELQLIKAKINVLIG
# FadD28 binding: inhibitors of Mycobacterium tuberculosis FadD28 bisubstrate binding; FadD28 bisubstrate probe binding, fluorescence polarization; inhibition, % at 12.5 µM; actives 0.22% (n = 360,000); AID 588549; in the data active = inhibition above about 8.5%, passing the limit was not always enough
# TcdB GH inh: TcdB glycohydrolase inhibition; P18177; TcdB glycohydrolase enzymatic assay, plate reader; inhibition, % at 9.99 µM; actives 0.24% (n = 350,000); in the data active = inhibition above about 10%
# Mtb BioA inh: BioA (M. tuberculosis) enzyme inhibition; purified M. tuberculosis BioA enzyme, plate reader; inhibition, % at 9.99 µM; actives 0.096% (n = 360,000); AID 602481; in the data active = inhibition above about 40%
# The depositor's hits bear a star; . = no result given.
SMILES,DUSP3 inh,Yp Topo-I inh,MazEF act,FadD28 binding,TcdB GH inh,Mtb BioA inh
CN(c1ccccc1)S(=O)(=O)c1ccc(NC(=O)CC(=O)c2ccccc2)cc1,.,2.5,23.2,24.8*,0.7,.
CCOC(=O)c1sc(N2N=C(C)C(N=Nc3cccc(C)c3)C2=O)nc1C (stereo not given),55.2*,-5.4,4.0,-3.6,0.2,-1.3
O=C(CCc1c[nH]c2ccccc12)NCC1COc2ccccc2O1 (stereo not given),4.0,-2.0,5.9,-4.5,1.2,.
CC(C)C#Cc1ccc2c(c1)O[C@H](CN(C)C(=O)c1cccc(F)c1)[C@@H](C)CN([C@H](C)CO)S2(=O)=O,.,.,.,.,-1.2,-1.6
C[C@@H]1CCCCO[C@H](CN(C)C)[C@H](C)CN([C@H](C)CO)C(=O)c2cc(NC(=O)Nc3ccc(C(F)(F)F)cc3)ccc2O1,.,.,.,.,-0.7,-0.4
COc1ccc2c3c(n(C)c2c1)[C@@H](CO)N(C(=O)C1CC1)CC31CCN(CC2CCCC2)CC1,.,.,.,.,0.2,.
Cc1cc(NC(=O)CN2C(=O)NC3(CCC(C)CC3)C2=O)no1 (stereo not given),51.3*,0.8,3.7,-0.6,.,.
C[C@@H]1CN([C@H](C)CO)C(=O)c2cc(-c3ccncc3)cnc2O[C@@H]1CN(C)C(=O)c1ccncc1,.,.,.,.,0.8,1.0
COCC(=O)N1CC2(C1)[C@@H](c1ccccc1)[C@H](CO)N2C(=O)c1cccnc1,.,.,.,.,0.6,.
O=C(Cn1c(=O)oc2ccccc21)N1CCN(c2ccc(N3CCOCC3)nn2)CC1,54.5*,3.7,12.2,-0.4,0.1,3.6
COc1ccccc1Nc1ccc([N+](=O)[O-])cc1N,53.4*,-12.3,-1.3,-2.3,3.8,1.6
Cn1c(=O)c(Nc2ccc(O)cc2)c2c3c(cccc31)C(=O)c1ccccc1-2,16.8,-4.0,64.5*,-0.7,-1.0,.
NC1=NC2(CCCCC2)N(c2ccc(F)cc2)C(N)=N1,52.9*,6.8,6.7,0.0,.,-0.7
CCC(=O)Nc1ccc2c(c1)C(=O)N(C)C[C@@H](OC)[C@@H](C)CN(CC1CCOCC1)[C@@H](C)CO2,.,.,.,.,.,1.0
CC(C)NC(=O)N(C)C[C@@H]1OCCCC[C@H](C)Oc2ccc(N(C)C)cc2C(=O)N([C@H](C)CO)C[C@@H]1C,.,.,.,.,-12.6,-0.6
COc1ccc2c3c(n(C)c2c1)[C@@H](CO)N(C(=O)Nc1ccc(F)cc1)CC31CCN(S(=O)(=O)c2cn(C)cn2)CC1,.,.,.,.,-8.0,.
N=C1CCC(=N)c2c1c(O)c1ccccc1c2O,-0.7,12.3,-65.8,14.0*,.,.
COc1ccccc1CNC(=O)C(=O)c1cn(CC(=O)N2CCCC2)c2ccccc12,52.2*,47.8,1.0,1.0,0.5,0.6
N#C/C(=C\c1ccco1)c1nc2ccccc2s1,4.3,-5.1,54.5*,1.1,.,.
Cc1noc(C)c1S(=O)(=O)N(C)C[C@H]1Oc2ccc(NS(=O)(=O)c3cn(C)cn3)cc2CC(=O)N([C@H](C)CO)C[C@@H]1C,.,.,.,.,-1.4,5.5
COc1ccc(/C=C/C(=O)NC(=S)N2CCN(C)CC2)cc1,12.3,2.0,50.8*,-1.1,-0.1,.
COc1cc(C)ccc1OCc1cc(C(=O)N(Cc2nccn2C)C(C)C)no1,52.5*,-7.0,13.2,-1.7,1.3,0.8
O=C(COc1ccc2ccc(=O)oc2c1)NCCN1CCOCC1,.,-1.8,4.7,-1.9,13.1*,1.8
Cc1cc(C)nc(N2CCCC(C(=O)NC3CC3)C2)n1 (stereo not given),52.9*,-0.7,-4.5,-1.8,0.9,-0.9
CCCC#Cc1ccc2c(c1)O[C@H](CN(C)C(=O)c1ccccc1)[C@@H](C)CN([C@@H](C)CO)S2(=O)=O,.,.,.,.,1.5,-0.9
SMILES,DUSP3 inh,Yp Topo-I inh,MazEF act,FadD28 binding,TcdB GH inh,Mtb BioA inh
O=C(O)c1ccc(-n2nnc3ccccc32)c([N+](=O)[O-])c1,20.3,2.6,10.4,-1.9,13.6*,-0.4
CCC(C)NC(=O)Nc1ccccc1F (stereo not given),1.3,5.0,2.8,-2.2,.,.
COc1ccc(C(=O)OCC#CCSc2nnc(-c3cccc4ccccc34)o2)cc1,.,29.5,-7.4,-4.6,1.4,-1.2
O=C(NCC(c1cccs1)N1CCOCC1)c1ccccc1NS(=O)(=O)c1cccc([N+](=O)[O-])c1 (stereo not given),55.6*,1.9,5.0,-1.9,-1.6,.
N#C/C(=C/c1ccco1)c1nc2ccccc2s1,8.2,-2.6,64.7*,-5.7,.,-2.8
COc1cc2c(cc1OC)/C(=C/C(=O)c1ccc([N+](=O)[O-])c(C)c1)NCC2,8.6,-3.3,74.0*,-2.4,-0.2,-0.5
CCC(=O)Nc1ccc2c(c1)OC[C@H](C)N(C(=O)NC(C)C)C[C@H](C)[C@H](OC)CN(C)C2=O,.,.,.,.,12.8*,-0.5
CN1CCN(C(=O)C[C@@H]2CC[C@H]3[C@@H](COC[C@H](O)CN3CC3CCCCC3)O2)CC1,.,.,.,.,-1.0,1.5
Cc1cc(C(=O)OCC(=O)NC2CCS(=O)(=O)C2)c2ccccc2n1 (stereo not given),6.9,2.7,10.7,-2.1,-0.3,-1.1
O=C(NCC1CCCO1)C1CCCN(S(=O)(=O)c2ccc(F)cc2)C1 (stereo not given),25.7,-0.4,-1.1,-2.6,-0.6,-1.4
COCC(=O)Nc1ccc2c(c1)C(=O)N(C)C[C@@H](OC)[C@@H](C)CN(Cc1ccccc1F)[C@@H](C)CO2,.,.,.,.,-1.6,0.7
COc1cccc(NCc2cc(=O)oc3cc(C)c(O)cc23)c1,52.0*,-11.2,3.4,0.4,2.8,-1.6
CCCOc1ccc(-c2nc(=S)[nH][nH]2)cc1,-6.6,-8.8,6.1,-2.6,.,0.1
Cc1ccc(NC(=O)Cn2nnc(C(=O)NCc3ccc4c(c3)OCO4)c2N)cc1,-17.2,-2.9,-70.3,-1.1,1.4,-0.8
COc1ccc(NS(=O)(=O)c2ccc3c(c2)[C@H]2C=CC[C@H]2[C@@H](c2ccc(C(=O)O)cc2)N3)cc1,-3.8,-25.4,-17.6,32.2*,0.7,2.0
COCc1cn(CC[C@H]2CC[C@@H](NC(=O)Cc3cccnc3)[C@H](CO)O2)nn1,.,.,.,.,.,-0.1
O=C(C[C@@H]1CC[C@H]2[C@@H](COC[C@H](O)CN2Cc2cc(F)cc(F)c2)O1)NC1CCC1,.,.,.,.,-0.1,-0.4
O=c1c2ccccc2oc2ccc(NCCCN3CCOCC3)cc12,20.5,1.2,-14.7,-3.0,12.6*,12.5
CC(=O)c1ccc(NC(=S)N2CCN(CCN3C(=O)c4cccc5cccc(c45)C3=O)CC2)cc1,55.4*,1.5,-0.3,-0.9,-0.8,-0.6
Cc1nn(Cc2ccc(F)cc2)c(Cl)c1/C=N/NC(=O)c1cccnc1,2.6,-2.7,7.0,-3.4,1.9,97.6*
COc1cc(/C=C2\SC(=S)N(CCCCC(=O)O)C2=O)ccc1OS(=O)(=O)c1ccc(C)cc1,.,23.4,-21.8,24.3*,0.0,3.9
COC(=O)C[C@H]1CC[C@@H]2[C@@H](COc3ccc(NC(=O)Nc4ccc(C)cc4)cc3C(=O)N2C)O1,.,.,.,.,2.2,3.9
CO[C@H]1CN(C)C(=O)c2cc(NC(=O)NC3CCCCC3)ccc2OC[C@H](C)N(CC2CC2)C[C@@H]1C,.,.,.,.,0.2,1.7
CCCCN(CCCC)C(=O)C1(P(=O)(c2ccccc2)c2ccccc2)CCC1,11.6,54.6*,-7.3,-11.9,1.6,1.8
O=C(NC(=S)N1CCN(c2ccc([N+](=O)[O-])cc2)CC1)c1ccco1,53.0*,1.2,2.4,-2.2,0.8,0.9
CC(C(=O)O)N(C(=O)c1ccccc1)c1ccc(F)cc1 (stereo not given),52.9*,2.8,-3.3,0.5,7.0,-1.7
